# Records with an inconclusive call do not appear. Entries that show only a call come without a potency. A number with no mark means an inactive call. Active and inactive are the calls of the source. Calls follow the shape of the dose curve; as a rule, active = well fitted activation curve with a large enough effect; inconclusive = small, poorly fitted or top-dose-only effect; inactive = flat fitted curve, though single readings scatter.
# Assay: Primary redox qHTS assay for identification of artifact compounds. (AID 1845223)
# Settings: Amplex Red/HRP redox cycling with DTT, fluorescence; series mostly up to 53.8 µM
# Method in brief: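 Redox-cycling detection via DTT (250 uM final) oxidation coupled to Amplex Red (25 uM)/HRP (250 mU/mL) in HBSS. 15 min preincubation plus 30 min after DTT, room temperature. Ex/Em 525/598 nm; 4-parameter Hill fit against DMSO and 10 uM DA3003.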
Compound,Potency,redox activity (% of DA3003)
C=C1CCCC2(C)CCC(C(C)(C)OC3OC(C)C(O)C(O)C3OC(=O)/C(C)=C\C)CC12 (stereo not given),inactive,–
C=C1C(=O)OC2/C=C(\COC(C)=O)CC/C=C(\C=O)CC(OC(=O)CC(C)C)C12 (stereo not given),inactive,–
NC(=O)c1nc(Nc2ccccc2)sc1NC(=O)C1CCCCC1,inactive,–
CNCc1cc(-c2ccccc2F)n(S(=O)(=O)c2cccnc2)c1,inactive,–
O=C(CNC(=O)c1cccc(C(F)(F)F)c1)N[C@@H]1CCN(Cc2ccc(Cl)cc2)C1,inactive,–
CCCNCCc1ccc(NS(=O)(=O)c2ccc(OC(F)(F)F)cc2)cc1,inactive,–
CCOC(=O)CCNc1cc(N2CCc3ccccc3CC2)nc(-c2cccnc2)n1,inactive,–
NC(=O)CCCSc1nc(N)nc(-c2c(Cl)cc3c4c(cccc24)COC3)n1,inactive,–
C1=Cc2ccccc2C(=C2CCN(CCCCc3nn[nH]n3)CC2)c2ccccc21,inactive,–
C/C=C(/C)C(=O)O[C@H]1[C@H](OC(=O)/C(C)=C\C)[C@@]23C(CC1(C)C)[C@]1(CCC4[C@@]5(C)CC[C@H](O[C@@H]6O[C@H](C(=O)O)[C@@H](O)[C@H](O[C@@H]7O[C@H](CO)[C@H](O)[C@H](O)[C@H]7O[C@@H]7O[C@@H](C)[C@H](O)[C@@H](O)[C@H]7O[C@@H]7OC[C@@H](O)[C@H](O)[C@H]7O)[C@H]6O[C@@H]6O[C@H](CO)[C@H](O)[C@H](O)[C@H]6O)C(C)(C)C5CC[C@@]4(C)[C@]1(C)C[C@H]2O)O[C@H]3O (stereo not given in full),–,13% [at 11.5 µM]
O=C(NCc1ccccc1-c1ccccc1C(=O)NCCc1ccccn1)OCc1ccccc1,inactive,–
O=C(NCCCc1ccccc1)C1CCC(CNS(=O)(=O)c2cccc3nsnc23)CC1 (stereo not given),inactive,–
COc1cc(OC)c2c(=O)[nH]c(-c3cc(C)c(OCCO)c(C)c3)nc2c1,inactive,–
CC(C)(O)c1ccn2c(-c3ccc(F)c(-c4ccc(F)cc4C#N)c3)cnc2c1F,inactive,–
C=CC(=O)N1CC(N2CCN(C(=O)CNc3cc(C4CC4)c(Cl)cc3O)CC2)C1,inactive,–
COc1ccc(NC(=O)C2C[C@H](C)CC[C@H]2C(C)C)cc1 (stereo not given in full),inactive,–
Fc1ccc(-c2nc(C3CCNCC3)sc2-c2ccnc(NC3CC3)n2)cc1,inactive,–
O=C(Nc1ccc(-n2nc(C(F)(F)F)cc2C(F)(F)F)cc1)c1ccncc1F,inactive,–
CC(=O)NC(C)c1cnc(-c2cnc(Oc3ccc(OC(C)C)cc3)s2)s1 (stereo not given),inactive,–
C=C1C(=O)OC2CC3(C)C(O)C(=O)C=C(C)C3CC12 (stereo not given),inactive,–
CC(=O)NCc1cccc(OC[C@@H](O)CNCCc2ccc(NS(=O)(=O)c3ccccc3)cc2)c1,inactive,–
Cc1c(C(=O)Nc2ccc(N3CCC(N4CCOCC4)CC3)c(C#N)c2)cnn1-c1ccc(Cl)cc1,inactive,–
CC(=O)O[C@@H]1CC[C@@]2(C)C(CC[C@]3(C)C2[C@H](O)C=C2[C@H]4[C@@H](C)[C@H](C)CC[C@]4(C)CC[C@]23C)[C@@]1(C)C(=O)O (stereo not given in full),inactive,–
CCn1c(-c2nonc2N)nc2c(C#CCO)ncc(OCCCN)c21,inactive,–
C[C@@H]1O[C@@H](O[C@H]2[C@@H](OC(=O)[C@]34CCC(C)(C)CC3C3=CCC5[C@@]6(C)C[C@H](O)[C@H](O[C@@H]7O[C@H](CO)[C@@H](O)[C@H](O)[C@H]7O[C@@H]7OC[C@@H](O)[C@H](O)[C@H]7O)[C@@](C)(C(=O)O)C6CC[C@@]5(C)[C@]3(C)CC4)OC[C@H](O)[C@@H]2O)[C@H](O)[C@H](O)[C@H]1O[C@@H]1OC[C@@H](O)[C@H](O)[C@H]1O (stereo not given in full),–,18.4% [at 11.5 µM]
COc1ccc(S(=O)(=O)n2cnc3cc(C)c(C)cc32)cc1,inactive,–
CC(=O)C1=CCC2C3CC=C4CC(O)CC(O)C4(C)C3C(O)CC12C (stereo not given),inactive,–
CC(C)C[C@@H]1NC(=O)[C@@H](Cc2ccccc2)NC(=O)C(CCCCCC(=O)C2CO2)NC(=O)[C@@H]2CCCCN2C1=O (stereo not given in full),inactive,–
C=C1CC[C@@H](O)[C@]2(C)C[C@H]3OC(=O)C(=C)[C@H]3CC12 (stereo not given in full),inactive,–
CC1CCCC(O)CCC/C=C/c2cc(OS(=O)(=O)O)cc(O)c2C(=O)O1 (stereo not given),inactive,–
